The supplement of paper PMC11732987, “Enantioselective OTUD7B fragment discovery through chemoproteomics screening and high-throughput optimisation” (Communications Chemistry, 2025)

Assays:
Experiment in all cases: log2 ratio of Biotin-Ahx-Ub-VS probe labelling (fragment/DMSO); higher = less target engagement (more negative = stronger competition), active = hit call of the paper (q ≤ 0.05, log2 ratio ≤ -1)
Conditions in all cases: compound concentration: 200 uM; treatment time: 3 h
USP19 = target: T1, USP19 (UniProt O94966)
T1 sequence (whole entry): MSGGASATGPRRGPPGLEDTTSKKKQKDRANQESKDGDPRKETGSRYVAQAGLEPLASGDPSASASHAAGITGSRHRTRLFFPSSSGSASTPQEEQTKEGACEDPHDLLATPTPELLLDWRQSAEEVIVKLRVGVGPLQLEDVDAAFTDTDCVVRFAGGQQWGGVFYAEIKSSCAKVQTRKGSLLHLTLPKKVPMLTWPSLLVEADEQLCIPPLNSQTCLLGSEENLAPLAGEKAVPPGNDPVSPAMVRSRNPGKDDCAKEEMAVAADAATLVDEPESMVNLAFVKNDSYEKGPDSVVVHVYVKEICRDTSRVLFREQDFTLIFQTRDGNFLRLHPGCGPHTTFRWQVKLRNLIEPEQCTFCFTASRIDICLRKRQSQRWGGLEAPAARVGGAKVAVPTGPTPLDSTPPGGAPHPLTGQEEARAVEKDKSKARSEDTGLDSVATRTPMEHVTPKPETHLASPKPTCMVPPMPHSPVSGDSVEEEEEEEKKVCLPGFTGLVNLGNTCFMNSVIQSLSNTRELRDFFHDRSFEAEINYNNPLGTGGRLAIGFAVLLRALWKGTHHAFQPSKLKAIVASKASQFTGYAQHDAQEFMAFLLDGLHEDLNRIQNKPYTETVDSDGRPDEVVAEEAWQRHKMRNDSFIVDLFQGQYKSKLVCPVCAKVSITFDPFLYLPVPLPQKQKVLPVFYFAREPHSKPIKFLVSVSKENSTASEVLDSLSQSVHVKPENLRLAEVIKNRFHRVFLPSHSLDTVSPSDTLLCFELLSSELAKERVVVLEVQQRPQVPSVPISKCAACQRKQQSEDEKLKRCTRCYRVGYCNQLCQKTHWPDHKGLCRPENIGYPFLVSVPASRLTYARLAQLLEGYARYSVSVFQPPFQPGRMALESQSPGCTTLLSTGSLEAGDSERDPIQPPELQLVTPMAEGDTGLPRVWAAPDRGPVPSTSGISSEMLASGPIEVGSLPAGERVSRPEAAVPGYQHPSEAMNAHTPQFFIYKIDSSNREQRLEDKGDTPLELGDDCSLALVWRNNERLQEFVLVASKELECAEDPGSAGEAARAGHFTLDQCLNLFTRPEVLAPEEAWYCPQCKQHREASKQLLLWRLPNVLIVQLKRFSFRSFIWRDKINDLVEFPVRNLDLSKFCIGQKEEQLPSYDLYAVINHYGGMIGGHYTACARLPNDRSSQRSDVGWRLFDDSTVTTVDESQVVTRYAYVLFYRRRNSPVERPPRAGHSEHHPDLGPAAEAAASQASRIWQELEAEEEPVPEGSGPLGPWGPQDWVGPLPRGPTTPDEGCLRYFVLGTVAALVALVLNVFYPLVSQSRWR
Outline: (§1)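 HEK293T lysate (495 µg per sample, in Tris/CHAPS/IGEPAL buffer with protease inhibitors) was treated in triplicate with fragment at 200 µM or with DMSO for 3 h. It was then treated with Biotin-Ahx-Ub-VS (0.5 µM final) for 1 h. Labelled DUBs were NeutrAvidin-enriched, digested with LysC and trypsin, and run by diaPASEF LC-MS/MS. Spectronaut label-free quantities were global-median-normalised. Values are average log2 ratios fragment/DMSO by unpaired t-test, using proteins with ≥2 unique peptides.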

USP24 = USP24 (UniProt Q9UPU5)
Outline: as §1

USP25 = target: T2, USP25 (UniProt Q9UHP3)
T2 sequence (whole entry): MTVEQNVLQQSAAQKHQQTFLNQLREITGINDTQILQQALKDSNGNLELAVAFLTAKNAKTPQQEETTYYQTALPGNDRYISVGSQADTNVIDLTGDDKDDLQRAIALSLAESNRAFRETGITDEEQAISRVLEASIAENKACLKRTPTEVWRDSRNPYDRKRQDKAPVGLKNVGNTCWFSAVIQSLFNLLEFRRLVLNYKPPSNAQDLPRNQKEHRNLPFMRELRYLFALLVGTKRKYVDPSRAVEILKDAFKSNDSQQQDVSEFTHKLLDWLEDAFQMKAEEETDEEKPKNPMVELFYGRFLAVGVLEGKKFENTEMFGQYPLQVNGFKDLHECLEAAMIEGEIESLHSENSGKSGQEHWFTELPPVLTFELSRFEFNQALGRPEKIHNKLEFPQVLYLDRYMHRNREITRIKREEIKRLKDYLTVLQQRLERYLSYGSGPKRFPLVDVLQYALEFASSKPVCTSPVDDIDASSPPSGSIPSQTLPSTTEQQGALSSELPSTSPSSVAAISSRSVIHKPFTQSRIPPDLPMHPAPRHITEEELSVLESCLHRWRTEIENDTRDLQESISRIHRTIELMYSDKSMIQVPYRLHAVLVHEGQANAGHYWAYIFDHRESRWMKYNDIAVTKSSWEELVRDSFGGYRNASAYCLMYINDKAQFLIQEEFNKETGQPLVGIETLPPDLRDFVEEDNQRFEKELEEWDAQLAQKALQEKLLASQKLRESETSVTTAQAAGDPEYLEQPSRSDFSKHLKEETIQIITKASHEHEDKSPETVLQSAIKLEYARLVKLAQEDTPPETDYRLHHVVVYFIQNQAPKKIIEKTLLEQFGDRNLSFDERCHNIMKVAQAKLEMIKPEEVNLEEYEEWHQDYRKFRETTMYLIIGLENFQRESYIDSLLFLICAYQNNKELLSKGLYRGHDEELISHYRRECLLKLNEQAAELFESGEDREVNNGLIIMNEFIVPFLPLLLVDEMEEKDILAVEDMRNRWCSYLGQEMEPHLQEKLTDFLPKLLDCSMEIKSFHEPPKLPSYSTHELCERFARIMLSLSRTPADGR
Outline: as §1

USP28 = target: T3, USP28 (UniProt Q96RU2)
T3 sequence (whole entry): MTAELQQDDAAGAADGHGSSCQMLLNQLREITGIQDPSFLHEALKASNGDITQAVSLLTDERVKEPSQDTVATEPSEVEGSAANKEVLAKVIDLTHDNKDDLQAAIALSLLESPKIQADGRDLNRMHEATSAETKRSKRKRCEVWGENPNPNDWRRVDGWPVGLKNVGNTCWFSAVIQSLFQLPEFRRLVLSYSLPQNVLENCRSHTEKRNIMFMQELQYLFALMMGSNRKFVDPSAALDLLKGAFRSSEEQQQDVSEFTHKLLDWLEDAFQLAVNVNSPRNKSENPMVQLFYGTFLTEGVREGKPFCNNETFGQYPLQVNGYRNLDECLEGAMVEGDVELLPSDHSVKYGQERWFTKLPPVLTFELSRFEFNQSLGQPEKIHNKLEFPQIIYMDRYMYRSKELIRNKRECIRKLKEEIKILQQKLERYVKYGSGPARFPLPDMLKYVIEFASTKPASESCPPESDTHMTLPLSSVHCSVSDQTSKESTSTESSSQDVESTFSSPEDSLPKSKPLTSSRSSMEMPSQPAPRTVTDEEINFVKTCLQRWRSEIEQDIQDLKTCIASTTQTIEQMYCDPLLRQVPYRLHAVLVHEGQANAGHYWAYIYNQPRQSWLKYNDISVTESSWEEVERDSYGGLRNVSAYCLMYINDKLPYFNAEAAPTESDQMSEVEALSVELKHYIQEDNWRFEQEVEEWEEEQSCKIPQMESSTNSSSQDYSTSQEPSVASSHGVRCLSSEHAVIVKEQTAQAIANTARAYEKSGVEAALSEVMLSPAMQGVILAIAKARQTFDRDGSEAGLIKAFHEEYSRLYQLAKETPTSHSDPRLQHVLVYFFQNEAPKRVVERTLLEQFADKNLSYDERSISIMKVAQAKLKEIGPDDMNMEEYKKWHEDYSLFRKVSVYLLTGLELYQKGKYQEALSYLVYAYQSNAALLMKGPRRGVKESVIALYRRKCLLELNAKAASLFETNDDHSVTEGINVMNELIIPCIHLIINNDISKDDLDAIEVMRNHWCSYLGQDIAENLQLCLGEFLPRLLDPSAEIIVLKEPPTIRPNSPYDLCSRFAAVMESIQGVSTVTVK
Outline: as §1

Measured: log2 ratio of Biotin-Ahx-Ub-VS probe labelling

USP24, sequence (Q9UPU5 whole entry): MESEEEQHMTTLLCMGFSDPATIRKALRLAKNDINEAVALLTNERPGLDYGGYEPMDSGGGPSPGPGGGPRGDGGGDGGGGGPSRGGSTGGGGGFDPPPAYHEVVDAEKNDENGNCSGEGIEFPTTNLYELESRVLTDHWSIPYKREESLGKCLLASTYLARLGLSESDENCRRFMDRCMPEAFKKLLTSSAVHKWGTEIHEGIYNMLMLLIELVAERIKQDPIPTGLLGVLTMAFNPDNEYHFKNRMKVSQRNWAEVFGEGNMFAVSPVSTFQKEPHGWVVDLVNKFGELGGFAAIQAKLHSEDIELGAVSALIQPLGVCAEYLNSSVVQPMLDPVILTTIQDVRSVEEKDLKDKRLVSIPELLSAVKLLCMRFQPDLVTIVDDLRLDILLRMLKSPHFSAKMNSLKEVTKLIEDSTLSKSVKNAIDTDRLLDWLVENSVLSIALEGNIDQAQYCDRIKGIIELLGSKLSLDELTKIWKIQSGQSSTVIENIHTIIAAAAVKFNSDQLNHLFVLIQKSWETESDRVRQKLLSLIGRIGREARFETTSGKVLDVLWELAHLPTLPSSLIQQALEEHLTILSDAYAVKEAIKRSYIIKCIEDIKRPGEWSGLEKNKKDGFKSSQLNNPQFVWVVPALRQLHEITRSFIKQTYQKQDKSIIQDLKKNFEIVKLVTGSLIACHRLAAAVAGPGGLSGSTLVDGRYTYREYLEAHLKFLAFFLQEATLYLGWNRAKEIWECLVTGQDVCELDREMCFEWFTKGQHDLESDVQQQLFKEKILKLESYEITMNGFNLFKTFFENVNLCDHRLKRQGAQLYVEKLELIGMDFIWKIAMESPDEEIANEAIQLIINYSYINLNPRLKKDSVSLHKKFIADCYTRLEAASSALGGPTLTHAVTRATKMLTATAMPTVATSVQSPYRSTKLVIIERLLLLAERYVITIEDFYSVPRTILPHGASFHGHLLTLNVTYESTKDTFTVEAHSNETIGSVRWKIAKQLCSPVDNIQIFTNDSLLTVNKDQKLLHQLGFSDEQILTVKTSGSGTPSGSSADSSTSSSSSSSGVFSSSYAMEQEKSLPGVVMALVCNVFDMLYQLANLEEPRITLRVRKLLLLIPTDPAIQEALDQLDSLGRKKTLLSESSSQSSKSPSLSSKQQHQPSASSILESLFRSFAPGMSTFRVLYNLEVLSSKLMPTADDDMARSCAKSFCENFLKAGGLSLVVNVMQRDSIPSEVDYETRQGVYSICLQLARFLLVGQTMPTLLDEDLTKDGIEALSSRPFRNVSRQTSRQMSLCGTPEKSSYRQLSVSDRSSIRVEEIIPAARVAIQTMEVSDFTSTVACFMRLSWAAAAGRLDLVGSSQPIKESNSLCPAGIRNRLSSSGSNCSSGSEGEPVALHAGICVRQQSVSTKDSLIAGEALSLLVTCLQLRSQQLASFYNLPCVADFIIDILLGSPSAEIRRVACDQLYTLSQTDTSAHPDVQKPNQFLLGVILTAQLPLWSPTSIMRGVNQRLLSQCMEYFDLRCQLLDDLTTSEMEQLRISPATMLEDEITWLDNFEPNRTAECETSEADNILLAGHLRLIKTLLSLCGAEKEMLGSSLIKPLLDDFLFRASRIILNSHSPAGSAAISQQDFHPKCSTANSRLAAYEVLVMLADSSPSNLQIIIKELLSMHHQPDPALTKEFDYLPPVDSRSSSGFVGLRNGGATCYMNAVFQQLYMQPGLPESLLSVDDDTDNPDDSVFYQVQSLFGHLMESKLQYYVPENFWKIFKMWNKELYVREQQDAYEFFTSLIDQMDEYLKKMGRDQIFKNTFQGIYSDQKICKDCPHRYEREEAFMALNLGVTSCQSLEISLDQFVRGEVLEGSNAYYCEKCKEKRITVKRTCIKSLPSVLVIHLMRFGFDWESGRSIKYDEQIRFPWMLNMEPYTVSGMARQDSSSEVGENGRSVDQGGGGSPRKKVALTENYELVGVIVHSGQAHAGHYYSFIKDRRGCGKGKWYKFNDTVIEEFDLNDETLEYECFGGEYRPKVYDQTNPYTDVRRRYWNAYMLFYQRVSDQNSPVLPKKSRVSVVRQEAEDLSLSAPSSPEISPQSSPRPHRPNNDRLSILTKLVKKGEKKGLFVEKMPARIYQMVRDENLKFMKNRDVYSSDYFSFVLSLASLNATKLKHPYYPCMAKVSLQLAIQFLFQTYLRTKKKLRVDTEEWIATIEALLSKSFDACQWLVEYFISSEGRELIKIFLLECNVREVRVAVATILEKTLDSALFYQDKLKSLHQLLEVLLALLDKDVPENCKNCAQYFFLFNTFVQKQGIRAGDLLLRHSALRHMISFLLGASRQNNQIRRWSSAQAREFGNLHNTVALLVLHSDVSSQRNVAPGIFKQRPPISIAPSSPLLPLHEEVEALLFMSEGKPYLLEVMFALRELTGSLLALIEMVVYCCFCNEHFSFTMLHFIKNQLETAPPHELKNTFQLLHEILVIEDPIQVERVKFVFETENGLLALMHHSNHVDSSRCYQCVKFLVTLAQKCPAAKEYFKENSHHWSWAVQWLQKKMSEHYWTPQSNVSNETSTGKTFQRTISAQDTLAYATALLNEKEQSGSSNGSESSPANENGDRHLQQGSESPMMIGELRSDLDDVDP

O=C(CCl)N1CCOCCC1c1ccccc1 (centres undefined)
inactive: USP19 -0.132 | USP24 -0.633 | USP25 0.0233 | USP28 -0.12
